Screens from PubChem BioAssay.
Sfp PPTase inh = qHTS Assay for Inhibitors of Bacillus subtilis Sfp phosphopantetheinyl transferase (PPTase); 3.5% of 310,000 active; Biochemical Sfp PPTase activity, qHTS; AID 1490, 2009; Potency, µM, for the others: largest response in the series, negative = inhibition, most hits filed as inhibitors; 4'-phosphopantetheinyl transferase ffp (Bacillus subtilis), Q9F4F7;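 note: the enzyme is Sfp with the accession as filed and its product quenches rhodamine fluorescence; 0% = enzyme reaction without inhibitor and -100% = no enzyme wells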
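Fluorescence-quenching assay with 15 nM Sfp, 5 uM rhodamine-CoA and 12.5 uM BHQ-2-labelled ybbR peptide in pH 7.6 Hepes/MgCl2 buffer. Enzyme was pre-incubated with compound for 15 min at room temperature. Rate was taken from the 30-min fluorescence change (525/598 nm).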
BAZ2B block = qHTS Assay for Inhibitors of BAZ2B; AlphaScreen BAZ2B-H3K14Ac peptide displacement; Potency, µM (highest dose often 114 µM), inactives show top-dose activity change, negative = inhibition, hits mostly inhibitors; 4.4% of 360,000 active; note: % is set by controls: 0 for no effect and ±100 for the full control effect; nearly all actives have a fitted effect of over 60% in size
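AlphaScreen luminescence quantifies BAZ2B engagement of H3K14Ac peptide; the protein and biotinylated peptide are both at 50 nM final, buffer PBS pH 7.4 with 0.01% Tween-20, all steps at room temperature.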
JMJD2A Tudor inh = qHTS Assay for Inhibitors of JMJD2A-Tudor Domain; AID 504339, 2011; 4.4% of 390,000 active; Potency, µM (series often up to 114 µM), for inactives: at the top dose activity change, negative = inhibition, usual class: inhibitors; Lysine-specific demethylase 4A (Homo sapiens), O75164; AlphaScreen JMJD2A-Tudor / H3K4me3 peptide binding; note: % is set by controls: 0 for no effect and ±100 for the full control effect; nearly all actives have a fitted effect of over 50% in size
HP1b binding inh = HTS for Inhibitors of HP1-beta Chromodomain Interactions with Methylated Histone Tails. Chromobox protein homolog 1 (Homo sapiens), P83916. AlphaScreen HP1-beta / biotin-H3K9me3 peptide binding. Potency, µM (highest dose often 114 µM), without a hit: top-dose activity change, negative = inhibition, most hits filed as inhibitors. 0.56% of 390,000 active; note: nearly all actives have a fitted effect of over 70% in size
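HP1-beta protein (50 nM final) preincubated 30 min at room temperature with biotinylated H3(1-18)K9me3 peptide (50 nM) in PBS pH 7.4, 0.01% Tween-20, then compound added for 30 min. AlphaScreen streptavidin donor/nickel chelate acceptor beads (10 ug/mL final), 30 min dark, luminescence read.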
G9a inh = qHTS Assay for Inhibitors of Histone Lysine Methyltransferase G9a; G9a H3K9 monomethylation, AlphaScreen, 2 h; Potency, µM (top dose mostly 102 µM), inactives show at the top dose activity, negative = inhibition, most hits filed as inhibitors; 8.8% of 350,000 active; AID 504332, 2011; note: % is set by controls: 0 for no effect and ±100 for the full control effect; nearly all actives have a fitted effect of over 75% in size
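G9a (20 nM) was preincubated 15 min with compound, then reacted 2 h at room temperature with 500 nM biotin-H3K9 peptide and 20 µM SAM. Monomethyl-H3K9 detected by AlphaScreen using anti-H3K9me1 antibody.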
Active calls of the source: *; ? = inconclusive; . = no result shown; [ ] = remark or other dose. This is a sample that favours compounds with a hit; in the whole collection about 12% have one here. Calls come from the whole dose curve; as a rule, active = well fitted curve in the direction sought with a large enough effect; inconclusive = small, poorly fitted or top-dose-only effect, or another doubt; inactive = no such curve, though single readings can be large; an effect the other way counts as inactive or inconclusive. Potency is the fitted concentration of half-maximal effect.

SMILES | Sfp PPTase inh | BAZ2B block | JMJD2A Tudor inh | HP1b binding inh | G9a inh
CN(C)c1ccc(C(CNC(=O)c2ccc(C(C)(C)C)cc2)N2CCCC2)cc1 (stereo not given) | . | 28µM* | 45µM* | ? | 16µM*
CC(=O)c1ccc([N+](=O)[O-])cc1 | . | 7% | -14% | 26% | 10%[0.501 µM]
O=C(NCC1CCCO1)c1cccnc1NCc1ccc(F)cc1 (stereo not given) | 10% | -11% | 1% | 30% | 6%
COc1cccc(-c2nnc(NC(=O)c3ccc(Cl)s3)o2)c1 | 6% | ? | -12% | 52% | ?
CN(C)c1ccc(/C=C/c2cc[n+]([O-])cc2)cc1 | 0% | -32% | . | . | 50µM*
Cc1ccc(O)c(N=Cc2cccs2)c1 | -26% | -34% | 2% | 37% | -19%[59 µM]
COc1cccc(NC(=S)NNC(=O)Cn2nc(C(F)(F)F)cc2C)c1 | 16% | -6% | 1% | 24% | 11µM*
Cc1[nH]c2ccccc2c1C1=NNC(=Nc2ccc(F)cc2)SC1 | 22µM* | ? | 56µM* | ? | ?
COc1ccc(O[C@H]2C=C[C@@H](c3ccccc3)O[C@H]2COC(=O)CC/C(C)=N/OCC[C@@H]2C=C[C@H](OC(C)=O)[C@H](COC(C)=O)O2)cc1 | -1% | . | . | . | .
COc1ccc(-c2csc(=NCCO)n2-c2ccccc2)cc1 | -7% | 32µM* | ? | ? | 50µM*
CC(=O)N1c2ccccc2C2(O)N=C(C)SC12 (stereo not given) | -95% | ? | 5.6µM* | ? | 1.4µM*
Cc1cc(C)n(-c2ccc(C(=O)Nc3ccc(C)c(S(=O)(=O)N4CCOCC4)c3)cc2)n1 | 22% | 12% | -7% | 11% | 28%
COc1ccc(Nc2cccc(Cl)c2)c(C(=O)O)c1 | 7% | -25% | -30% | -13% | -8%[59 µM]
O=C(O)CN1C(=O)/C(=C\c2ccccc2OCc2ccc(Cl)cc2)SC1=S | -13% | ? | ? | -4% | 2%[2.33 µM]
O=C(NCc1ccccc1Br)c1ccc2nc(N3CCCCC3)sc2c1 | . | 4% | -11% | 17% | 0%[59 µM]
COc1cc(C2Oc3nc(SC)nnc3-c3ccccc3N2C(C)=O)cc(Cl)c1OC (stereo not given) | . | -19% | -28% | 7% | -6%[59 µM]
CCCC1CC(C)(/C(C)=N\NC(N)=S)OC1=O (stereo not given) | -26% | 5% | -1% | 44% | 14%[0.501 µM]
CC(C)(Oc1ccc(Cl)cc1)C(=O)NCc1ccc(S(N)(=O)=O)cc1 | 17% | ? | -22% | 3% | 45µM*
O=C(CC1CC2CCC1C2)N1CCN(S(=O)(=O)c2ccccc2C(F)(F)F)CC1 (stereo not given) | . | -3% | 2% | 47% | 6%[12.7 µM]
CN(C)c1ccc(NC(=O)Cn2c(SCc3ccccc3F)nc3cccnc32)cc1 | . | -10% | -14% | 16% | 3.2µM*
COc1ccccc1C(O)c1nccn1C (stereo not given) | 12% | -7% | -23% | 13% | ?
CC1=NN(c2ccccc2)C(=O)C1/C=C1\NC(=S)NC1=O (stereo not given) | -3% | ? | 56µM* | ? | ?
CCOc1ccccc1Nc1nc2ccc(C)cc2n2cnnc12 | -12% | -38% | -14% | 12% | -41%
COc1cc(N(C)C)ccc1C=c1c2ccccc2n2c1cc(-c1ccccc1)[n+]2C | . | . | 18µM* | ? | .
Cc1nnc(Sc2cc(C(=O)NCc3ccco3)c3ccccc3n2)s1 | -20% | ? | ? | -8% | .
SMILES | Sfp PPTase inh | BAZ2B block | JMJD2A Tudor inh | HP1b binding inh | G9a inh
C/C(=N\NC(=O)Cc1cccn1C)c1ccc([N+](=O)[O-])cc1 | 4% | ? | ? | -1% | .
OC(c1ccccc1)c1nccc2ccccc12 (stereo not given) | -10% | ? | -22% | -7% | 25%
CCC1C(=O)n2nc(-c3ccccc3)cc2N=C1C (stereo not given) | -3% | 7% | -1% | 22% | 12%[59 µM]
CC1=C/C(=N\OS(=O)(=O)c2ccccc2)C(C)=CC1=O | -11% | 35µM* | ? | -57% | 20µM*
COC(=O)Cc1c(O)ccn(Cc2ccc(Cl)c(Cl)c2)c1=O | 13% | -32% | -17% | 27% | -23%
O=C(N/N=C/c1ccc2c(c1)OCO2)c1ccc(Br)o1 | -27% | 79µM* | ? | -8% | ?
COc1ccc(OC)c(N2Cc3cc(C)c(C)cc3C2)c1 | 1% | ? | ? | -20% | 13µM*
Fc1ccc(-c2nn3c(C4COc5ccccc5O4)nnc3s2)cc1 (stereo not given) | 40µM* | 0% | ? | ? | 3.2µM*
COc1ccc(CCC(=O)NCC2CCCCC2)cc1OC | 8% | 5% | -11% | 36% | -5%
CC1=C(C#N)C(c2cccnc2)C2=C(CCCC2=O)N1 (stereo not given) | 6% | 0% | 2%[11.4 µM] | 6% | -11%[59 µM]
CCc1cc(C(=O)N2CCOCC2)c(NC2=NS(=O)(=O)c3ccccc32)s1 | -26% | -37% | -4% | 40% | 89µM*
COc1ccc(NC(=O)COc2ccccc2Cc2ccccc2)cn1 | . | 21% | 30% | 63% | -6%[59 µM]
C=CCNC(=O)COC(=O)c1c2c(nc3ccccc13)CCC2 | 7% | 50µM* | 28µM* | ? | 40µM*
CN(CCC1CCOCC1)C(=O)CC1C(=O)NCCN1Cc1ccccc1F (stereo not given) | 3% | -16% | -10% | 22% | 8.9µM*
O=C(NCC1COc2ccccc2O1)c1cc(S(=O)(=O)N2CCOCC2)ccc1F (stereo not given) | . | 4% | -14% | 20% | 22µM*
O=C(CCn1cnc2ccccc2c1=O)NCc1ccccc1 | . | ? | 89µM* | -12%[57 µM] | ?
Oc1c(Br)cc(Cl)cc1C=Nc1ccccc1Br | -25% | -36% | -21% | -6% | 4µM*
CCCS(=O)(=O)N1CCN(CC2CC3C=CC2C3)CC1 (stereo not given) | -26% | 50µM* | -28%[11.4 µM] | ? | 5.6µM*
COc1cc(C2Nc3ccccc3C(=O)N2NS(C)(=O)=O)ccc1O (stereo not given) | 12% | -12% | -3%[11.4 µM] | 60% | 4%
